{
  "source": "PubChem BioAssay (EPA / NIEHS)",
  "note": "“And” between values parts separate entries of the source, which are not always exact repeats. Identical values can stand only once. More than one record can exist for a structure, and the calls need not agree. The source made the active and inactive calls. Rule for the calls: active = hit-call score of the fitted dose curve at least 0.9, where 1 is the maximum; inactive = score below 0.9.",
  "data": [
    {"test": "BSK_hDFCGF_Proliferation: Cell Proliferation Assessment in the BioMAP Diversity Plus: hDFCGF Assay (AID 2283059);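 note: curves fitted for both rise and fall of signal versus DMSO baseline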", "settings": "primary human foreskin fibroblasts", "procedure": "BSK_hDFCGF is a cell-based, multiplexed-readout assay that uses foreskin fibroblast, a human skin primary cell, with measurements taken at 24 hours after chemical dosing in a 96-well plate.BSK_hDFCGF_Proliferation is an assay component measured in the BSK_hDFCGF assay. It measures […] related to cell proliferation using Sulforhodamine staining technology.Data from the assay component BSK_hDFCGF_Proliferation was analyzed into 1 assay endpoint. This assay endpoint, BSK_hDFCGF_Proliferation, was analyzed with bidirectional fitting relative to DMSO as the negative control and baseline of activity. Using a type of viability reporter, measures of total protein for gain or loss-of-signal activity can be used to understand the viability at the cellular-level. Furthermore, this assay endpoint can be referred to as a secondary readout, because this assay has produced multiple assay endpoints where this one serves a viability function. To generalize the intended target to other relatable targets, this assay endpoint is annotated to the cell cycle intended target family, where the subfamily is proliferation.\nThe levels of cell surface (or secreted, indicated by the prefix \"s\") biomarker endpoints were measured by ELISA. Overt cytotoxicity to cells in confluent adherent cultures (all systems other than the BT system) was assessed by measuring total protein levels using sulforhodamine B (SRB) staining in parallel cultures at the time of biomarker measurements, indicated as SRB endpoints. For proliferation assays for adherent cell types, individual cell types are cultured at sub-confluence and relative cell numbers quantified by SRB staining at time points optimized for each system (48 h: 3C and CASM3C systems; 72 h: BT and HDF3CGF systems; 96 h: SAg system). SRB was performed by staining cells with 0.1% SRB after fixation with 10% TCA and reading wells at 560 nm.Viability and proliferation of PBMC (T cells) was quantified by Alamar Blue reduction for the SAg and BT systems. For PBMC viability (referred to as PBMC Cytotoxicity within the assay endpoint names), cells were plated (75,000/well in a 96-well plate) and then chemical samples added for 1 h before addition of activators, SEB and TSST-1 (20 ng/mL final concentration each). Cells were incubated for 90 h. Then, Alamar Blue (20 uL/well) (Invitrogen, Cat DAL1100) was added for 6 h, and the plates were read with a fluorescence microplate reader at 546/580 nm (excitation/emission). For PBMC proliferation, cells were plated and activated as above but incubated for only 16 h prior to addition of Alamar Blue. Plates were read after 6 h.", "values": [
      {"smiles": "COCN(COC)c1nc(N(COC)COC)nc(N(COC)COC)n1", "outcome": "inactive"},
      {"smiles": "OCCN1CN(CCO)CN(CCO)C1", "AC50": "25.8 µM (active)"},
      {"smiles": "CCCCCCCCCCCC", "AC50": "11.6 µM (active) and 11.5 µM (active)"},
      {"smiles": "Clc1ccc(Nc2nnc(Cc3ccncc3)c3ccccc23)cc1", "outcome": "inactive"},
      {"smiles": "O=C1OC2(c3ccccc31)c1cc(I)c(O)c(I)c1Oc1c2cc(I)c(O)c1I", "AC50": "15.2 µM (active)"},
      {"smiles": "CCCCCc1ccc(O)cc1", "AC50": "8.97 µM (active)"},
      {"smiles": "CS(=O)(=O)c1ccc([C@@H](CC2CCCC2)C(=O)Nc2cnccn2)cc1Cl", "AC50": "20 µM (active)"},
      {"smiles": "CCCCc1oc2ccccc2c1C(=O)c1cc(I)c(OCCN(CC)CC)c(I)c1", "AC50": "3.97 µM (active)"},
      {"smiles": "CCCCC=O", "outcome": "inactive"},
      {"smiles": "CCCCCCCCCCCCCCCCCC[N+](C)(C)Cc1ccccc1", "AC50": "0.0156 µM (active)"},
      {"smiles": "O=C(O)C(F)(F)OC(F)(F)C(F)(F)OC(F)(F)C(F)(F)OC(F)(F)C(F)(F)C(F)(F)C(F)(F)F", "AC50": "7.93 µM (active) and 8.07 µM (active)"},
      {"smiles": "CCCCC(CC)C(=O)O", "note": "(stereo not given)", "outcome": "inactive"},
      {"smiles": "O=C1NS(=O)(=O)c2ccccc21", "outcome": "inactive"},
      {"smiles": "C=CC(C)(CCC=C(C)C)OC(C)=O", "note": "(stereo not given)", "AC50": "24.7 µM (active)"},
      {"smiles": "Oc1cc2ccccc2cc1O", "AC50": "29.7 µM (active)"},
      {"smiles": "CN(C)CCOC(c1ccccc1)c1ccccc1", "outcome": "inactive"},
      {"smiles": "CC1=NN(c2ccccc2)C(=O)C1", "outcome": "inactive"},
      {"smiles": "NC(=NCCCCCCN=C(N)/N=C(\\N)Nc1ccc(Cl)cc1)/N=C(\\N)Nc1ccc(Cl)cc1", "AC50": "1.44 µM (active)"},
      {"smiles": "CCC(C)c1ccccc1O", "note": "(stereo not given)", "outcome": "inactive"},
      {"smiles": "O=P(O)(O)CCC(F)(F)C(F)(F)C(F)(F)C(F)(F)C(F)(F)C(F)(F)C(F)(F)C(F)(F)F", "AC50": "39.9 µM (active) and 49.4 µM (active)"},
      {"smiles": "O=S(=O)(O)C(F)(F)C(F)(F)C(F)(F)C(F)(F)C(F)(F)C(F)(F)C(F)(F)C(F)(F)C(F)(F)C(F)(F)F", "AC50": "1.46 µM (active) and 1.89 µM (active)"},
      {"smiles": "Oc1ccc(Cc2ccccc2O)cc1", "AC50": "33.6 µM (active)", "outcome": "inactive"},
      {"smiles": "C=CC(=C)CC/C=C(\\C)CCC=C(C)C", "AC50": "6.49 µM (active)"},
      {"smiles": "CCCCCCCCCCCCCCC", "outcome": "inactive"},
      {"smiles": "CC(C)(C)c1ccc(O)c(O)c1", "AC50": "7.12 µM (active)"},
      {"smiles": "O=C(NCc1ncc(C(F)(F)F)cc1Cl)c1c(Cl)cccc1Cl", "outcome": "inactive"},
      {"smiles": "O=P(O)(O)CCC(F)(F)C(F)(F)C(F)(F)C(F)(F)C(F)(F)C(F)(F)F", "AC50": "15.8 µM (active) and 19.1 µM (active)"},
      {"smiles": "COc1cc(OC)nc(NC(=O)NS(=O)(=O)Nc2ccccc2C(=O)N(C)C)n1", "outcome": "inactive"},
      {"smiles": "O=C(CCCN1CCC(O)(c2ccc(Cl)cc2)CC1)c1ccc(F)cc1", "AC50": "4.55 µM (active)"},
      {"smiles": "Cc1ccc(C(=O)c2ccccc2)cc1", "AC50": "32.4 µM (active)"},
      {"smiles": "N=C(N)c1ccc(OCCCCCOc2ccc(C(=N)N)cc2)cc1", "AC50": "12.1 µM (active)"},
      {"smiles": "C=CC(=O)OCCC(F)(F)C(F)(F)C(F)(F)C(F)(F)C(F)(F)C(F)(F)C(F)(F)C(F)(F)F", "AC50": "30 µM (active)", "outcome": "inactive"},
      {"smiles": "CCCCCCCCCCCCOS(=O)(=O)O", "AC50": "16 µM (active)"},
      {"smiles": "C[C@]12CC[C@@H]3c4ccc(O)cc4CC[C@H]3[C@@H]1C[C@@H](O)[C@@H]2O", "outcome": "inactive"},
      {"smiles": "CN(C)c1ccc(C(=C2C=CC(=[N+](C)C)C=C2)c2ccccc2)cc1", "AC50": "0.0173 µM (active)"},
      {"smiles": "O=C(c1ccccc1)c1ccccc1", "outcome": "inactive"},
      {"smiles": "O=C1c2ccc(O)c(O)c2C(=O)c2c(O)ccc(O)c21", "outcome": "inactive"},
      {"smiles": "C=COC(=O)C(C)(C)CCCCCC", "AC50": "31.7 µM (active)"}
    ]}
  ]
}
